Drawing on PubChem BioAssay (NCI), this text covers growth for 25 compounds.

Molecules are shown by their SMILES. The panel holds about 83,000 compounds, 20% with a hit somewhere; the sample as a whole holds those more often.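 Single-dose data. Exposure time 48 hours. Values below 10 considered active.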 Values without a mark were called inactive. Activity calls are given as the source filed them.

What all share (experiment): NCI-60 one-dose screen, 48 h (100 = growth as untreated, 0 = no growth, -100 = all killed)
Common to all, as to settings: 10 µM

For assay [1], the system named is EKVX NSCLC.
Assay [2] relates to SN12C renal.
Assay [3] relates to UO-31 renal.
Assay [4] deals with ACHN renal.
Assay [5] relates to CAKI-1 renal.
Assay [6] relates to A498 renal.
For assay [7], the system named is CCRF-CEM leukemia.
The subject of assay [8] is MOLT-4 leukemia.
For assay [9], the system named is TK-10 renal.

With `O=[N+]([O-])c1ccc(-c2nc(-c3ccccc3)c(-c3ccccc3)n2-c2ccccc2)cc1`, the growth is 34.8% in [1]; 43.6% in assay [2]; -6.05% (active) in [3]; 19% in [4]; 48.1% in assay [5]; 41.3% in assay [6]. Also, the growth in assay [7] is 1.03% (active); in assay [8], -44.6% (active).
Turning to `COc1cc(-c2nc3ccc(C)cc3[nH]2)ccc1OCC(=O)N=Nc1c(O)[nH]c2ccccc12`, the growth in assay [2] is -61.8% (active); in assay [3], 95.9%; in [4], 14%; in [5], -46.3% (active); in assay [6], 75.5%; in assay [7], -50% (active). In addition, in assay [8], the growth is -65% (active).
Take `CCCCCCCOc1cccc(/C=C2/C(=O)N=C3SCCCN32)c1`: the growth in [1] was 74.2%; in assay [3], 61.9%; in assay [9], 75.7%; in assay [4] it was 79.2%; in assay [5] it was 84.9%; in [6] it was 97.6%. Moreover, the figures for the growth in assay [7] and in [8] were 60.4% and 50.2%, respectively.
In the case of `CN1/C(=C\C(I)C(I)C2=[N+](C)c3ccccc3C2(C)C)C(C)(C)c2ccccc21` (stereo not given), the growth in [1] is 7.21% (active); in [3], -1.6% (active); in assay [9], 18.7%; in assay [4] it was 4.88% (active); in [5], 21.5%; in [6], -2.55% (active). Moreover, the growth is 12.1% in assay [7] and -12.5% (active) in [8].
Consider `Cc1cc(C(C)(C)CC(C)(C)C)ccc1OCCOCC[N+](C)(C)Cc1ccccc1`, for which the growth in assay [1] was -0.736% (active); in assay [3], 65.4%; in assay [9] it was -11.6% (active); in [5], 89.1%; in [6], 4.39% (active); in assay [7] it was -8.84% (active). Further, the growth in assay [8] was -39.6% (active).
Regarding `O=C(CCc1ccccc1)N1CCN(C(=O)CCc2ccccc2)CC1`, the growth in assay [1] was 115%; in assay [2], 96.9%; in [3], 60.1%; in assay [9], 111%; in [4], 104%; in assay [5], 95.1%. The growth in assay [6] was 152%; in assay [7] it was 88.2%; in [8] it was 88.6%.
As to `CN(C)c1ccc2c(c1)OC(N)=C(C#N)C2c1ccc2c(c1)CCO2` (stereo not given), the growth in assay [1] is 35.9%; in assay [3], 38.2%; in assay [4], 37.4%; in [5] it was 37%; in [6], -9.63% (active); in [7], 28.7%. Also, the growth in assay [8] is 34.5%.
`CC(CNC(Cc1ccccc1)c1ccccc1)NC(Cc1ccccc1)c1ccccc1` (stereo not given): the growth in [1] was 26.8%; in [3], 37.6%; in [9] it was 60.6%; in assay [4] it was 47.7%; in [5], 15.6%; in [6] it was 74.5%. In addition, the growth in assay [7] was 35.2%; in [8], 14.9%.
Consider `Cc1cccc2c(Nc3ccc(NS(C)(=O)=O)cc3)c3ccc([N+](=O)[O-])cc3nc12`, for which the growth is 7.61% (active) in assay [2]; 10.5% in assay [3]; 20.7% in assay [9]; -11.4% (active) in assay [4]; 6.69% (active) in assay [5]; -11.2% (active) in [6]. Also, the growth was -9.83% (active) in assay [7] and -5.36% (active) in assay [8].
`CC(=O)OC1Oc2ccccc2-c2oc(=O)c(-c3cc(=O)oc4cc(O)ccc34)cc21` (stereo not given): the growth in assay [1] is 86.6%; in [2] it was 95.6%; in assay [4] it was 85.8%; in [5], 93.7%; in [6] it was 54.8%; in [7], 32.1%. In addition, the growth in assay [8] is 42.8%.
In the case of `CCCCn1c(=O)[nH]c(N)c(C(c2ccc(Cl)cc2)c2c(N)[nH]c(=O)n(CCCC)c2=O)c1=O`, the growth in assay [1] was 48.6%; in [3] it was 95.4%; in assay [9], 50.7%; in assay [5], 90.7%; in [6] it was 89.3%; in [7], 16.7%. Further, in [8], the growth is -11.8% (active).
With `N#Cc1c(-c2ccccc2)nc(SCC(=O)N2CCOCC2)[nH]c1=O`, the growth in [2] is 99.1%; in assay [3], 71.9%; in [4], 98.5%; in assay [5], 94.1%; in assay [6], 93.5%; in assay [8], 83.5%.
For the compound `CCCCCCCCCCCCc1ccc(C(=O)/C=C/C(=O)O)cc1`, the growth in assay [1] is 99.9%; in assay [3], 85.3%; in assay [9], 68.7%; in [4], 55.9%; in assay [5] it was 91.1%; in assay [6], 81.7%. Moreover, the values for the growth in assay [7] and in assay [8] were -17.6% (active) and -15.1% (active), respectively.
On to `OC(CNC1CCCC1)Cn1c2ccccc2c2ccccc21` (stereo not given), for which the growth is 50.7% in assay [2]; 12.3% in assay [3]; 29.2% in assay [9]; 15.1% in assay [4]; 31.8% in assay [5]; 58% in assay [6]. The growth in assay [7] is 4.28% (active); in assay [8] it was -13.9% (active).
For the compound `COc1cc(-c2cc(/C=C/C(C)=O)[nH]n2)cc(OC)c1OC`, the growth in assay [2] is 67.5%; in assay [3], 52.4%; in [9], 73.8%; in [4], 78.7%; in [5], 55.2%; in assay [6], 90.7%. The growth in assay [7] was 20%; in [8] it was 71.2%.
Take `COC(=O)[C@]12CC[C@@H](C)[C@H](C)[C@@H]1C1=CC[C@@H]3[C@@]4(C)CC(=O)[C@H](O)[C@@](C)(CO)[C@@H]4C(=O)C[C@@]3(C)[C@]1(C)CC2`: the growth in [1] was 3.1% (active); in assay [3], -75.4% (active); in [9], 22.1%; in [4], -51.5% (active); in assay [5], -66.4% (active); in [6] it was -11.3% (active). The results for the growth in assay [7] and in assay [8] were -13.7% (active) and -31.8% (active), respectively.
As to `O=c1ccc2nc(-c3ccccc3)nn(-c3ccccc3)c-2c1`, the growth in assay [2] is 40.2%; in assay [3] it was -97.5% (active); in assay [9] it was -95.9% (active); in [4], -96% (active); in assay [5] it was -90.9% (active); in assay [6], 84.4%. In addition, the growth in assay [7] was -16.3% (active); in assay [8], -37.9% (active).
As to `O=C1/C(=C/c2ccc(O)cc2O)N=C2SCCCN12`, the growth in assay [1] was 96.3%; in assay [3] it was 97.6%; in assay [4], 97.6%; in assay [5] it was 97.4%; in [6], 90.1%; in assay [7], 111%. For the same compound, in assay [8], the growth is 93.8%.
As to `CCOC(=O)Cn1nnc(-c2ccc(OCc3ccccc3F)cc2)n1`, the growth in [2] is 98.2%; in assay [3], 58%; in assay [9], 105%; in [4], 84.6%; in assay [5], 76.5%; in [6] it was 40.9%. Also, the growth in assay [7] was 92.4%; in assay [8], 90%.
With `CS(=O)(=O)Nc1ccc(OCc2nnc(-c3ccc(Cl)cc3)o2)c(F)c1`, the growth in assay [2] was 88.1%; in [3], 74.1%; in assay [4] it was 86%; in assay [5], 91.3%; in assay [6], 62.5%; in [7], 97.5%. In addition, in [8], the growth is 81%.
As to `C=CCc1cc(Nc2c3ccc(Cl)cc3nc3ccc(OC)cc23)cc(CN(CC)CC)c1O`, the growth was 0.403% (active) in assay [1]; 5.47% (active) in [3]; 12.7% in [9]; 4.15% (active) in assay [4]; 7.85% (active) in [5]; 20.6% in assay [6]. The results for the growth in assay [7] and in [8] were 5.06% (active) and -20.3% (active), respectively.
For the compound `CC(=O)[C@H]1CC[C@H]2[C@@H]3CC[C@@H]4CC=C(C=O)C[C@]4(C)[C@H]3CC[C@]12C`, the growth in assay [2] is 93.4%; in assay [3], 84.8%; in assay [9], 85.2%; in assay [4], 92.4%; in assay [5], 88.5%; in assay [6], 76.8%. In addition, the figures for the growth in [7] and in assay [8] were 82.6% and 72.8%, respectively.
Take `Nc1ccccc1NC(=O)CCCCCCC(=O)Nc1ccc2c(c1)/C(=C/c1ccc[nH]1)C(=O)N2`: the growth in assay [2] is 17.4%; in [3] it was 29.1%; in [9], 48.1%; in assay [4] it was 77%; in [5], 49.8%; in assay [6] it was -0.734% (active). In addition, the growth was 5.46% (active) in assay [7] and 9.11% (active) in [8].
For `CC(=O)Nc1ccc(Sc2ccc(NC(C)=O)cc2)cc1`, the growth in [1] was 96.3%; in assay [3], 81%; in assay [9], 92.2%; in assay [4], 95.9%; in assay [5], 95.3%; in assay [6] it was 106%. The growth in assay [8] is 71.6%.
On to `C=C1C(=O)O[C@H]2[C@H]1CC/C(COC(=O)OCCCCCOC(=O)OC/C1=C/CC[C@@]3(C)O[C@H]3[C@H]3OC(=O)C(=C)[C@@H]3CC1)=C\CC[C@@]1(C)O[C@@H]21`, for which the growth is -4.3% (active) in assay [1]; -54.9% (active) in assay [3]; -87.6% (active) in [9]; -68.5% (active) in assay [5]; -34.2% (active) in [6]; 1.79% (active) in assay [7]. Moreover, the growth in assay [8] is -7.49% (active).
